By inhibition is commonly meant the drop in the measured response relative to a control, in per cent.

Several values for one entry are separate records, joined by “and”; a condition that tells them apart may be missing. Identical values can stand only once. Out of some 110,000 compounds screened, about 730 (0.66%) were called active. Cut-off read from the data, not from the text of the source: active = inhibition above about 50%; inconclusive = no clear call, values can overlap the other calls; inactive = below that. What follows is part of a selection rich in actives, with near analogues and random picks from the rest. More than one record can exist for a structure, and the calls need not agree.

Inhibition data for 61 compounds are collected here from PubChem BioAssay AID521 (Sanford-Burnham Center for Chemical Genomics, 2006).

Chain of Tyrosine-protein phosphatase non-receptor type 7 (Homo sapiens) (P35236 whole entry, looked up): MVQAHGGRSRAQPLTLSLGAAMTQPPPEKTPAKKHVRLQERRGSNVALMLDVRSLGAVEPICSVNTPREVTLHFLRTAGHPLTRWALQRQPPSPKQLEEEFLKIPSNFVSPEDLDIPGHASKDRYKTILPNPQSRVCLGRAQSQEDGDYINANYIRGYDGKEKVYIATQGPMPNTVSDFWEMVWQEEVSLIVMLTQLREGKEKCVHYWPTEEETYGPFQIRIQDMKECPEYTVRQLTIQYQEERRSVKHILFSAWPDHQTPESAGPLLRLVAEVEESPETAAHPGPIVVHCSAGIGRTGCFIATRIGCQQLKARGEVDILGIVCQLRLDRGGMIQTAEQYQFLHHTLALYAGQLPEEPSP

The experiment has as its target Tyrosine-protein phosphatase non-receptor type 7 (Homo sapiens) (UniProt P35236). In words: HePTP tyrosine phosphatase activity blockers – biochemical, absorbance, leukemia target, primary screen (AID 521).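 Note: plate controls were vehicle for no effect and reference inhibitor for full effect.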 The conditions noted are these: recombinant HePTP phosphatase activity, OD absorbance; at 20 µM; stronger effect = higher value.
Take `O=C(Nc1nccs1)C(c1ccccc1)c1ccccc1`: the inhibition is -5.8% (inactive).

Take `CCc1c(C)sc(NC(=O)C2CCCCC2)c1C(=O)OC(C)C`: the inhibition was 6.5% (inactive).

For the compound `COc1ccc(/C=C2/SC(=S)NC2=O)cc1I`, the inhibition is 7.7% (inactive).

`O=C1Nc2ccccc2/C1=N\N=C\c1c(F)cccc1Cl`: the inhibition was 14% (inactive).

`CCOC(=O)c1ccc(N2NC(=O)/C(=C/c3ccc(Br)cc3)C2=O)cc1`: the inhibition was 6.5% (inactive).

Regarding `CCCOc1ccccc1N/C(=N/S(=O)(=O)c1ccc(C)cc1)Nc1nc(C)cc(C)n1`, the inhibition is -1.6% (inactive).

For `Cc1ccc(/C=C/C(=O)Nc2nc3ccc(S(C)(=O)=O)cc3s2)cc1`, the inhibition was -6.1% (inactive).

As to `O=C(O)c1cc(-c2ccc(C=C3C(=O)c4ccccc4C3=O)o2)ccc1O`, the inhibition is 102% (active).

As to `CCOc1ccccc1C(=O)NCc1ccco1`, the inhibition was 103% (active) and 14.1% (inactive).

For `O=C(CCc1ccccc1)Nc1ccc(Cl)cc1`, the inhibition was 5.1% (inactive).

As to `COC(=O)c1ccccc1NC(=O)c1cncc(Br)c1`, the inhibition was 5.5% (inactive) and 4.4% (inactive).

Consider `O=C1C2C3CC4C2C(=O)C2(c5ccccc5)C1C3C42` (stereo unspecified), for which the inhibition was -6.6% (inactive).

As to `Cc1cc2oc(=O)cc(C)c2cc1NC(=O)c1ccccc1`, the inhibition was -31.1% (inactive).

For the compound `COc1ccc(/C=C2\C(=O)NC(=S)N(c3ccc(Br)cc3)C2=O)cc1`, the inhibition is 8.6% (inactive).

For the compound `O=C(COc1ccc2ccccc2c1Br)c1ccc(Br)cc1`, the inhibition is 3% (inactive).

Consider `O=C(NCC1CCCO1)c1cc(-c2ccccc2)nc2ccccc12` (stereo unspecified), for which the inhibition was -0.5% (inactive).

`N#CC1=C(N)n2c(s/c(=C\c3ccc4c(c3)OCO4)c2=O)=C(C#N)C1c1ccc2c(c1)OCO2` (stereo unspecified): the inhibition is 86.3% (active).

With `Cc1c(Br)c(=O)[nH]c(=O)n1Cc1ccccc1`, the inhibition was 0.2% (inactive).

Regarding `N/C(=C\C(=O)/C=C\c1ccccc1)C(Cl)(Cl)Cl`, the inhibition is -0.8% (inactive).

Take `Cc1cc(NC(=O)C2CC3CCC2C3)no1` (stereo unspecified): the inhibition is -16.7% (inactive).

Turning to `Cc1cc(C)c2nc3s/c(=C\c4ccc(-c5ccccc5C(=O)O)o4)c(=O)n3c2c1`, the inhibition is 103% (active).

As for `O=[N+]([O-])c1ccc(C=NC23CN4CN(CN(C4)C2)C3)s1`, the inhibition was 4.4% (inactive).

Take `O=C(NCc1ccccn1)C(=O)Nc1ccc(Br)cc1`: the inhibition is 7.9% (inactive).

In the case of `Cc1oc2ccccc2c1/C=N/n1cnc2sc3c(c2c1=O)CCCC3`, the inhibition was -2.6% (inactive).

For `COc1ccc([N+](=O)[O-])cc1-c1ccc(/C=C(\C#N)c2nc3ccc(C)cc3[nH]2)o1`, the inhibition is 103% (active).

For `CCCOC(=O)Nc1sc2c(c1C(=O)OCC)CCC2`, the inhibition was -6.2% (inactive).

`O=C(Nc1cccc(NC(=O)c2ccc(Cl)cc2Cl)c1)c1ccc(-c2ccc([N+](=O)[O-])cc2)o1`: the inhibition is 5.5% (inactive).

Take `COc1cc(C(=O)N2CCC(Cc3ccccc3)CC2)c([N+](=O)[O-])cc1OC`: the inhibition was -4.3% (inactive).

As to `CC(=O)c1ccc(NS(=O)(=O)c2ccccc2[N+](=O)[O-])cc1`, the inhibition is 3% (inactive).

As for `COC(=O)c1ccccc1NC(=O)c1ccc(Cl)cc1`, the inhibition was 72.5% (active).

`COc1cc2c(cc1C)/C(=N/OC(=O)c1ccc(OC)c([N+](=O)[O-])c1)CCC2`: the inhibition was -10.5% (inactive).

For `CCOc1ccc2cc(S(=O)(=O)NCC3CCCO3)ccc2c1` (stereo unspecified), the inhibition was 0.1% (inactive).

As to `COC(=O)c1ccccc1NC(=O)COc1cccc2ccccc12`, the inhibition is 3.5% (inactive).

For the compound `CCOC(=O)c1c(N)sc(C)c1CC`, the inhibition is -13.6% (inactive).

With `COc1ccc(NC(=O)c2cccc(F)c2)cc1OC`, the inhibition is 9.7% (inactive).

In the case of `CCN1C(=O)/C(=C\c2cn(CCOc3ccc(Br)cc3)c3ccccc23)SC1=S`, the inhibition is 2.4% (inactive).

On to `Cc1cccc(NC(=O)c2ccc(NC(=O)COc3ccc(Cl)cc3Cl)cc2)c1`, for which the inhibition is 6.4% (inactive).

For `COc1ccc(C(=O)Nc2nc(C34CC5CC(CC(C5)C3)C4)c(C)s2)cc1`, the inhibition was -13.5% (inactive).

`ONC(=Nc1ccc2c(c1)OCO2)C(=Nc1ccc2c(c1)OCO2)NO`: the inhibition was -7.5% (inactive).

Turning to `CC(C)=CC1C(C(=O)Nc2ccc(C)cn2)C1(C)C` (stereo unspecified), the inhibition was -10.2% (inactive).

With `CCOC(=O)c1c(Nc2ccc(C)cc2)csc1C`, the inhibition was 5.4% (inactive).

Regarding `O=[N+]([O-])c1ccc(C2Nc3ccc(OC(F)(F)F)cc3C3C=CCC32)cc1` (stereo unspecified), the inhibition was -9.1% (inactive).

Turning to `COc1ccc(CC(=O)Nc2ccc(-c3ccc(NC(=O)Cc4ccc(OC)cc4)c(OC)c3)cc2OC)cc1`, the inhibition is -17.3% (inactive).

Take `CCN(C(=S)NC(=O)c1cccnc1)c1ccccc1`: the inhibition was 3.3% (inactive).

Take `COc1ccc(C=Nc2ccc(Sc3ccc([N+](=O)[O-])cc3)cc2)cc1OC`: the inhibition is -1.2% (inactive).

On to `CCOc1ccc(N/C(=N\S(=O)(=O)c2ccc(NC(C)=O)cc2)Nc2nc(C)cc(C)n2)cc1`, for which the inhibition is 104% (active).

In the case of `O=C(O)CCCCCCCCCCN1C(=O)/C(=C/c2ccc(Br)cc2)SC1=S`, the inhibition is 70.7% (active).

Take `CC1(C)c2ccccc2N(CCO)C12C=Cc1cc([N+](=O)[O-])ccc1O2` (stereo unspecified): the inhibition was 0.7% (inactive).

For `O=C1NC(c2ccc(Br)cc2)=N/C1=C/c1ccccc1`, the inhibition was -7.8% (inactive).

On to `O=C(c1ccc2c(c1)OCO2)N1CCNc2ccccc2C1`, for which the inhibition was 7.3% (inactive).

Regarding `CCCCOC(=O)Nc1nnc(-c2ccco2)s1`, the inhibition is -8.6% (inactive).

Turning to `CCCCOc1ccc(C(=O)NCc2ccco2)cc1`, the inhibition was 6% (inactive).

Turning to `COC(=O)c1cc(NC(=O)c2ccc(-c3cc(Cl)ccc3Cl)o2)cc(C(=O)OC)c1`, the inhibition is -24.3% (inactive).

`COc1ccccc1NCN1C(=O)S/C(=C/c2ccccc2F)C1=O`: the inhibition was -9.9% (inactive).

Regarding `Cc1cc(Cl)ccc1OCC(=O)O/N=C(\N)c1ccncc1`, the inhibition is -14.4% (inactive).

As for `Cc1cccc(N2C(=O)S/C(=C/c3ccc(N(C)C)cc3)C2=O)c1`, the inhibition was -1.4% (inactive).

With `COc1ccc(-c2noc(-c3ccc(Br)cc3)n2)cc1`, the inhibition was -4.6% (inactive).

On to `O=C(NC(NC(=S)Nc1ccc(I)cc1)C(Cl)(Cl)Cl)c1cccc([N+](=O)[O-])c1` (stereo unspecified), for which the inhibition was -2.4% (inactive).

Regarding `Cc1ccc(N(Cc2ccc(C(=O)N3CCCCC3)cc2)S(C)(=O)=O)cc1C`, the inhibition is 13.9% (inactive).

As to `CN(N)c1nc(N2CCCC2)nc(N2CCCC2)n1`, the inhibition was -2.9% (inactive).

Regarding `O=C(c1ccc2c(c1)OCO2)N1CCOCC1`, the inhibition was 104% (active).
